Active and inactive are the calls of the source.
Legend:
[1] = tested on: Human papillomavirus type 1a protein E7 (residues 44-93); experiment: HPV1a E7 fragment binders on microarrays, primary screen, biochemical, small-molecule microarray, residues 44-93, 635 nm fluorescence (AID 1108); details: small-molecule microarray binding, fluorescence 635 nm; higher = more signal;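 note: E7 fragment applied at 1 µg/mL in TBST for 1 h at 4 C; score combines spot fluorescence with its signal to noise ratio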
[2] = modulators of HCV replicon luciferase signal, primary screen, HCV replication inhibitor project, Huh7 cells, luciferase reporter (AID 1109); details: 48 h, higher = more signal;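 note: huh7 hepatoma cells harbouring a luciferase neomycin HCV replicon reporter; luciferase luminescence as measure of HCV replicon replication; test concentration not given here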
[3] = target: Left-right determination factor 2 (Homo sapiens) (UniProt O00292); experiment: LEFTY2 binders on small-molecule microarrays, primary screen, biochemical, small-molecule microarray, 635 nm fluorescence scan (AID 1110); details: LEFTY2 binding, higher = more signal
[4] = target: Calmodulin-1 (Homo sapiens) (UniProt P0DP23); experiment: CALM1 binders on microarrays, EGTA buffer, profiling panel, biochemical, small-molecule microarray, Cy5-labelled CALM1 (AID 1111); details: Cy5-CALM1 binding fluorescence, higher = more signal;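 note: labelled calmodulin applied in Tris saline Tween buffer holding calcium plus EGTA and DTT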
[5] = target: Calmodulin-1 (Homo sapiens) (UniProt P0DP23); experiment: calcium-bound CALM1 binders on microarrays, profiling panel, artefact control for SMM control-protein annotation, biochemical, small-molecule microarray, Cy5-labelled CALM1, plus calcium (AID 1112); details: Cy5-CALM1 binding fluorescence, higher = more signal;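 note: score merges spot fluorescence with signal to noise from triplicate slides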
[6] = small-molecule microarray binders of probe aWnt5a, primary screen, biochemical, biotinylated probe, 635/667 nm fluorescence (AID 1113); details: higher = more signal;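 note: score merges 667 nm fluorescence intensity with signal-to-noise per printed feature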
[7] = small-molecule microarray binders of probe aShh, primary screen, biochemical, biotinylated probe, 635/667 nm fluorescence (AID 1114); details: higher = more signal;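 note: probe is biotin-labelled aShh protein from a stem cell growth factor screen; measures binding of labelled protein to compounds printed on the slide; score merges feature fluorescence at 667 nm with signal-to-noise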
[8] = small-molecule microarray binders of probe aNog, primary screen, biochemical, biotinylated probe, 635/667 nm fluorescence (AID 1115); details: higher = more signal;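 note: probe is biotinylated aNog protein used at 0.15 µg/mL for 1 h at 4 C; z-score combines 667 nm fluorescence of each spot with its signal to noise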
[9] = target: Torsin-1A-interacting protein 1 (Homo sapiens) (UniProt Q5JTV8); experiment: LAP1 binders from COS7 cell lysate, primary screen, small-molecule microarray, 635/667 nm fluorescence (AID 1116); details: COS7-hLAP1 lysate binding, 635 nm fluorescence, higher = more signal
[10] = target: Alpha-bungarotoxin (Bungarus multicinctus) (UniProt P60615); experiment: alpha-bungarotoxin binders on microarray, profiling panel, artefact control for SMM control protein annotation, biochemical, small-molecule microarray, Alexa647 label, 635/667 nm fluorescence (AID 1117); details: alpha-BTX-A647 binding fluorescence, higher = more signal
Albumin (Bos taurus) = Albumin (Bos taurus) (UniProt P02769); experiment: bovine serum albumin binders on microarray, profiling panel, artefact control for SMM control protein annotation, biochemical, small-molecule microarray, Alexa647 label, 635/667 nm fluorescence (AID 1118); details: BSA-A647 binding, fluorescence 635 nm, higher = more signal;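 note: score merges 667 nm emission intensity and signal-to-noise per printed compound spot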
[11] = small-molecule microarray binders of probe aXIP, primary screen, biochemical, NeuroSMM set, 635/667 nm fluorescence (AID 1119); details: higher = more signal, called active from +8 up or from −8 down;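 note: probe is the protein aXip251-270 applied at 1 µg/mL to compound-printed slides; binding of probe to printed compounds measured as 667 nm fluorescence plus signal to noise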
[12] = small-molecule binders of probe aNOTCH3, primary screen, biochemical, small-molecule microarray, 635/667 nm fluorescence (AID 1120); details: higher = more signal;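 note: probe is a biotin-tagged antibody raised against NOTCH3 rather than NOTCH3 protein; score merges spot fluorescence near 667 nm with spot signal to noise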
[13] = small-molecule binders of probe aNOTCH2, primary screen, biochemical, small-molecule microarray, 635/667 nm fluorescence (AID 1121); details: higher = more signal;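 note: score merges feature fluorescence read at 667 nm with its signal to noise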
[14] = target: Carbonic anhydrase 2 (Homo sapiens) (UniProt P00918); experiment: CAII small-molecule binders, profiling panel, biochemical, small-molecule microarray, Alexa647-labelled CAII (AID 1122); details: CAII-A647 binding fluorescence, higher = more signal
[15] = COS7 lysate on small-molecule microarray, probe aHis, 635 nm (AID 1123); details: COS7 cell lysate, fluorescence, higher = more signal;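 note: z-score combines 667nm fluorescence intensity with signal-to-noise per printed compound spot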
[16] = compound binding in COS7 lysate, probe aLAP1, primary screen, cell lysate, small-molecule microarray (AID 1124); details: probe aLAP1, fluorescence, higher = more signal;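 note: lysate comes from COS7 cells expressing LAP1 and is applied at 0.3 µg/mL; score merges spot fluorescence near 667 nm with signal-to-noise over triplicate slides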
Sam68 (KHDRBS1) = experiment: Sam68 small-molecule binders, primary screen, biochemical, small-molecule microarray, 635 nm fluorescence (AID 1125); details: small-molecule microarray binding, higher = more signal;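 note: score merges 667 nm channel intensity with signal to noise over triplicate slides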
[17] = tested on: Chordin-like protein 2 (CHRDL2); experiment: CHRDL2 small-molecule binders, primary screen, biochemical, small-molecule microarray, 635 nm fluorescence (AID 1126); details: small-molecule microarray binding, fluorescence 635 nm; higher = more signal;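 note: printed compound slides probed with Chrdl2 protein at 4 µg/mL for 1 h at 4 C; score merges 667 nm emission intensity with signal to noise over three replicate slides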
[18] = target: Concanavalin-A (Canavalia ensiformis) (UniProt P02866); experiment: ConA small-molecule binders, primary screen, artefact control for SMM control protein annotation, biochemical, small-molecule microarray, Alexa647 label, 635 nm (AID 1127); details: ConA-A647 binding fluorescence, higher = more signal;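 note: z combines 667 nm emission intensity with signal-to-noise across three replicate slides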
Sequence of Concanavalin-A (Canavalia ensiformis) (P02866 whole entry, looked up): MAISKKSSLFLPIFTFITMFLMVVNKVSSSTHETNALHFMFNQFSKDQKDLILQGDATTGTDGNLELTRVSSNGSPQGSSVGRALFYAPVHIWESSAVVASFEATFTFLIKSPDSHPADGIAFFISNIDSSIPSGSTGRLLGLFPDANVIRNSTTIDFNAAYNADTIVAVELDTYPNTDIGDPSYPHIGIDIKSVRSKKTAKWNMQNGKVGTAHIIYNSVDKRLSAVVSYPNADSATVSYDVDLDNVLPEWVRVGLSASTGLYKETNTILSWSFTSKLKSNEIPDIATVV

Sequence of Albumin (Bos taurus) (P02769 whole entry, looked up): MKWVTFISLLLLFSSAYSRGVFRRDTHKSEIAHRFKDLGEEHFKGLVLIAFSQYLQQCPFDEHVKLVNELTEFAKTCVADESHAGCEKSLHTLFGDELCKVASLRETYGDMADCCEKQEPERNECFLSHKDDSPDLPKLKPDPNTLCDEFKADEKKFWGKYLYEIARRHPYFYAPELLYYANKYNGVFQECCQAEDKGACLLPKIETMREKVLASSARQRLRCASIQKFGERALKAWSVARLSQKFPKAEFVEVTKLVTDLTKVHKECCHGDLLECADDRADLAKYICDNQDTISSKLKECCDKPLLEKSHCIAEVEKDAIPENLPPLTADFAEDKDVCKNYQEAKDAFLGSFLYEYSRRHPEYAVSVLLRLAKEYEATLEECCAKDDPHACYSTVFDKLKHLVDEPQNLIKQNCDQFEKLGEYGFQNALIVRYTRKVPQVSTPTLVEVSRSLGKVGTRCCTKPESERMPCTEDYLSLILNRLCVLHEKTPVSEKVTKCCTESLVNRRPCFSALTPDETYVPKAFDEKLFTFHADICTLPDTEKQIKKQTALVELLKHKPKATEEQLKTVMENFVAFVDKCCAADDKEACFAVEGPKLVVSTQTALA
Sequence of Left-right determination factor 2 (Homo sapiens) (O00292 whole entry, looked up): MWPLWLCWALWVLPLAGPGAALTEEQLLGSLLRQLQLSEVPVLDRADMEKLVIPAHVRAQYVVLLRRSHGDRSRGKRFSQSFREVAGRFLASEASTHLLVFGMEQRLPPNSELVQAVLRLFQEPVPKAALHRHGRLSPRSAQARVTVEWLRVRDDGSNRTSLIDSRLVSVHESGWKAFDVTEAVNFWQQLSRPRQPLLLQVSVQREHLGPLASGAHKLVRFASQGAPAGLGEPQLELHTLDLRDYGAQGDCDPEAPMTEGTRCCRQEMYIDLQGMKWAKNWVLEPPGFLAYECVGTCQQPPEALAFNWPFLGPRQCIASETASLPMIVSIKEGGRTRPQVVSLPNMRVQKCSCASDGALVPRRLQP
Sequence of Torsin-1A-interacting protein 1 (Homo sapiens) (Q5JTV8 whole entry, looked up): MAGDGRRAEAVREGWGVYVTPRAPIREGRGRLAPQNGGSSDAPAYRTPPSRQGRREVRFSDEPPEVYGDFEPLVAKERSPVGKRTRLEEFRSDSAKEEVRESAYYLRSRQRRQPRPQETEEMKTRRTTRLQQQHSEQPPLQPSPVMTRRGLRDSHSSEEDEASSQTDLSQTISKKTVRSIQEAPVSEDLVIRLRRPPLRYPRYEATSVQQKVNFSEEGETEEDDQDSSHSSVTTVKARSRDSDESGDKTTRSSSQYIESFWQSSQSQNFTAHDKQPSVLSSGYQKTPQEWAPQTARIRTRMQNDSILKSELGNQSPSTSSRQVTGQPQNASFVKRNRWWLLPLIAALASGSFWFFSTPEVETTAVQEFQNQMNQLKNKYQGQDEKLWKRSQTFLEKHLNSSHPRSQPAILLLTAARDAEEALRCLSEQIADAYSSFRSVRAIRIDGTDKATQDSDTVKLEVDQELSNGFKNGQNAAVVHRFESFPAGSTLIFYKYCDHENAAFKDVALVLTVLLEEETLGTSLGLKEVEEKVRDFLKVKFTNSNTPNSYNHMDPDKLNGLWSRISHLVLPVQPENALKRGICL
Sequence of Alpha-bungarotoxin (Bungarus multicinctus) (P60615 whole entry, looked up): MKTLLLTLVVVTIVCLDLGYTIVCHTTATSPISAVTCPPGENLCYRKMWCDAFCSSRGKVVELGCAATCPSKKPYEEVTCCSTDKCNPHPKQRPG

Structure (SMILES) | composite z-score [1] | z-score [2] | composite z-score [3] | composite z-score [4] | composite z-score [5] | composite z-score [6] | composite z-score [7] | composite z-score [8] | composite z-score [9] | composite z-score [10] | composite z-score (Albumin (Bos taurus)) | composite Z-score [11] | composite z-score [12] | composite z-score [13] | composite z-score [14] | composite z-score [15] | composite z-score [16] | composite z-score (Sam68 (KHDRBS1)) | composite z-score [17] | composite z-score [18]
CCCC[C@@H](O)C1=C(COc2ccccc2)C[C@H]2C(=O)N(C)C(=O)[C@H]2[C@H]1CO | -1.05 | -0.408 | -0.164 | -0.756 | -0.527 | -0.195 | -0.2 | -0.519 | -1 | -0.149 | -0.261 | -0.191 (inactive) | -0.201 | -0.173 | -0.482 | -0.61 | -0.357 | -0.501 | 0.103 | -0.425
O=C(NCc1ccccc1)[C@@H]1c2ccccc2C(=O)N(Cc2ccccc2C(F)(F)F)[C@H]1c1ccc(CO)cc1 | 0.966 | 0.129 | -0.948 | -0.526 | -0.317 | -0.252 | -0.419 | -0.383 | -0.934 | -0.166 | -0.0228 | -0.683 (inactive) | -0.232 | -0.13 | 0.759 | 0.829 | 2.63 | 0.227 | -1.2 | 0.612
COc1ccc([Si](C)(C)[C@@H]2[C@@H](CC(=O)N3Cc4ccccc4C[C@H]3CO)O[C@]3(C(=O)N(Cc4cccc(N5C(=O)c6cccc7cccc5c67)c4)c4ccccc43)[C@H]2C)cc1 | 1.21 | -3.68 | 0.98 | 0.937 | 1.46 | -0.0685 | -0.17 | -0.237 | 0.83 | 0.886 | -0.566 | -0.0894 (inactive) | 0.143 | -0.0928 | 0.598 | 1.26 | -0.235 | 0.817 | 1.27 | 1.12
CN1C(=O)C2C=CC(C(O)C#Cc3ccccc3)N(Nc3ccccc3)C2C1=O (stereo not given) | 1.45 | 0.234 | 0.302 | 1.18 | 0.533 | 0.0381 | -0.0243 | 1.35 | 1.11 | 1.35 | 1.03 | -0.0662 (inactive) | 0.405 | 0.0363 | 0.663 | 2.96 | 0.553 | 1.35 | -0.0655 | 1.09
Cc1ccc(S[C@]2(C(=O)O)CC(=O)N(Cc3ccccc3Cl)[C@@H]2c2ccc(CO)cc2I)cc1 | -0.455 | -1.77 | 0.0515 | -0.326 | -0.952 | -0.483 | 0.209 | -1.13 | -0.421 | -0.338 | 0.0877 | -0.648 (inactive) | -0.515 | -0.269 | 0.31 | 0.546 | -0.635 | 0.409 | -0.0996 | -0.1
